CYP2C9 act: CYP2C9 (human) activation; P11712; recombinant CYP2C9, luciferin-H conversion, luminescence; hits give high values; factor 1 = untreated enzyme, 0 = blocked; activation factor at 5 µM; 96,000 compounds, 1.4% hits;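 active = activation factor of 2 or more for CYP2C9 at a 5 µM dose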;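 note: 0 = sulfaphenazole-blocked wells and 1 = vehicle-only wells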
Target sequence (P11712 whole entry, looked up): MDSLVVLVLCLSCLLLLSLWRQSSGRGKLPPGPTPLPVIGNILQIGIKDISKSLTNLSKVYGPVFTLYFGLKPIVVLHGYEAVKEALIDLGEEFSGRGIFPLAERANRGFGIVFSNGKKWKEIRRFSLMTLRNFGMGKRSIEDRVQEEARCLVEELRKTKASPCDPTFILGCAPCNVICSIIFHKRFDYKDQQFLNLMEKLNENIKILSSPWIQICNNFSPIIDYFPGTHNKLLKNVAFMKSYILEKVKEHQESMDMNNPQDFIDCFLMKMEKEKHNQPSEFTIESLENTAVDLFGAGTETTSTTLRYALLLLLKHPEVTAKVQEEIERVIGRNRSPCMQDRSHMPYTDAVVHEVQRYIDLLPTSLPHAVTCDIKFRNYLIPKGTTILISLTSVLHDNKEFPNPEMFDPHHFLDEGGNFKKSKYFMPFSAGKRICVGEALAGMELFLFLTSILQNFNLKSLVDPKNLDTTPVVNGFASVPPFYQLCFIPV
cytoskel mod: modifiers of cytoskeleton assembly; inhibition, % at 2 µM; HUVEC TNFa F-actin phalloidin imaging, high content; 91,000 compounds, 0.18% hits; AID 836;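 active = inhibition above the batch mean plus 3 SD and confirmed as a hit by visual image inspection, cut at about 30% in these data, passing the limit was not always enough; inconclusive = above the inhibition threshold but rejected on visual inspection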
CYP2C9 inh: inhibitors of human CYP2C9 | AID 777 | P11712 | CYP2C9 Supersomes, luciferin-H conversion, luminescence | 96,000 compounds, 20% hits | inhibition, % at 5 µM;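 active = blocking of liver enzyme CYP2C9 beyond about 50% at 5 µM, limit read from the data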
CYP2C19 inh: inhibitors of human CYP2C19 | CYP2C19 Supersomes, luciferin-H EGE luminescence, 30 min | inhibition, % at 5 µM | 96,000 compounds, 21% hits | AID 778;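 active = CYP2C19 inhibition above a set limit at 5 µM in the primary screen, cut at about 50% in these data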;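 note: plate controls were negative control wells for no effect and 2.5 mM tranylcypromine positive control for full effect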
CYP2C19 activ: activators of human cytochrome P450 2C19; P33261; 96,000 tested, under 10 active; activation factor at 5 µM; AID 1025; recombinant CYP2C19, luciferin-H EGE luminescence; hits give high values; 0 = fully inhibited enzyme, 1 = untreated enzyme;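 active = activation factor of at least 2 at 5 µM in the primary screen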;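 note: 0 = wells with 2.5 mM tranylcypromine and 1 = vehicle-only wells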
E-sel TNF inh: TNF alpha driven E-selectin expression inhibition | inhibition, % at 2 µM | 120,000 compounds, 0.71% hits | HUVEC TNFa-induced E-selectin immunofluorescence, high content;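 active = inhibition above the batch mean plus 3 SD, and confirmed as a hit on visual image review, cut at about 43% in these data; inconclusive = passes the inhibition cutoff but fails visual image review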;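 note: 0% = TNF-stimulated DMSO wells and 100% = unstimulated control wells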
* hit, by the source's call; u = inconclusive; x = not tested or not shown. Sampled rows, rich in hits. Any-hit rate of the full collection: about 22%.

SMILES	CYP2C9 act	cytoskel mod	CYP2C9 inh	CYP2C19 inh	CYP2C19 activ	E-sel TNF inh
COC(=O)C1=C(CSc2nncn2C)NC(=O)NC1c1cc(C)ccc1C (configuration not stated)	1.1	-22	-8	2	1	-17
CCOc1cc(N2CCOCC2)c(OCC)cc1NC(=O)CSc1cccc[n+]1[O-]	0.7	-2	33	2	1	7
Cc1[nH]c2ccc(Br)cc2c(=O)c1CN1CCOCC1	0.9	-19	10	1	1	-23
O=C1c2ccccc2S(=O)(=O)N1CCOc1ccc(F)cc1	0.4	-74	63*	99*	0	1
CCn1c2ccccc2c2cc(NC(=O)CSc3nnc(-c4cccc(C)c4)o3)ccc21	0.4	-29	64*	63*	0.4	-29
COCCn1c(SCc2cccnc2)nnc1-c1c[nH]c2ccccc12	0.4	x	55*	75*	0.2	x
O=S(=O)(Nc1ccc2c(c1)nc1n2CCN(Cc2ccccc2)C1)c1ccc(Cl)cc1	0	51	98*	88*	0.1	-8
O=C(CSc1nnc(-c2c[nH]c3ccccc23)o1)N1c2ccccc2CCc2ccccc21	0.1	-13	92*	79*	0.2	-18
Cc1cccc(C)c1NC(=S)N(CCCN1CCN(C)CC1)Cc1cccs1	x	x	x	x	x	-11
C#CCONC(=O)c1cc(OCC(F)(F)F)ccc1OCC(F)(F)F	0.8	23	21	61*	0.4	-10
O=C(CCCC1=NS(=O)(=O)c2ccccc2N1)N1CCN(c2ccc(Cl)cc2)CC1	x	x	x	x	x	-22
CC(NC(=O)CN(C1CCCCC1)S(C)(=O)=O)c1ccccc1 (configuration not stated)	x	8	x	x	x	11
COc1ccccc1OCC(=O)N(Cc1nc(-c2ccccc2)no1)C1CCCCC1	0.6	6	44	46	0.5	-12
Cc1ccc(C(C)NC(=O)c2c(C)noc2C)cc1C (configuration not stated)	0.8	-38	24	61*	0.4	-8
O=S(=O)(NCC1CCCO1)c1cc(Cl)ccc1Cl (configuration not stated)	1.4	-14	-38	66*	0.3	-16
O=C(CCc1ccc(S(=O)(=O)NCCc2ccccc2)cc1)NCc1ccc2c(c1)OCO2	0.2	-6	83*	82*	0.2	18
CC(=Nc1ccccc1)Nc1ccccc1	1.1	x	-9	79*	0.2	15
CCc1ccccc1NC(=O)c1ccc(-n2c(C)ccc2C)cc1	1.4	-16	-39	11	0.9	15
O=C(c1ccc(Cl)c(S(=O)(=O)N2CCCCCC2)c1)N1CCN(CCO)CC1	0.6	-1	40	16	0.8	9
COc1ccc(OCCNC(=O)c2ccccc2OCC(=O)N2CCCCC2)cc1	x	18	x	x	x	-4
O=C(N/N=C/c1coc2ccccc2c1=O)c1ccccc1Br	x	x	x	x	x	13
COc1cc(OC)c(C2=NOC(C(=O)N3CCCc4ccccc43)C2)cc1Cl (configuration not stated)	1.1	x	-8	30	0.7	13
CCSc1nnc(NC(=O)Cc2cccc(OC)c2)s1	0.6	-8	35	49	0.5	-10
COc1ccccc1OCCOc1ccccc1/C=N/n1cnnc1	0.8	x	19	75*	0.3	-14
COc1ccc(CCNC(=O)NC(C(F)(F)F)C(F)(F)F)cc1OC	1	-6	4	23	0.8	-12
SMILES	CYP2C9 act	cytoskel mod	CYP2C9 inh	CYP2C19 inh	CYP2C19 activ	E-sel TNF inh
COC(=O)c1ccc2ccn(CC(=O)NC3CCCCC3)c2c1	0.6	-6	44	26	0.7	-27
Cn1cc(CC(=O)NCCCN2CCCC2=O)c2ccccc21	2.4*	-8	-138	16	0.8	x
Cc1ccc(SCCC(=O)NCCSCc2ccccc2C)cc1	0.2	11	81*	33	0.7	-62
CCS(=O)(=O)N1CCC(C(=O)NCc2cccs2)CC1	1	8	1	13	0.9	4
O=C(NCc1ccco1)C1CCN(S(=O)(=O)N2CCC3(CC2)OCCO3)CC1	0.2	4	84*	8	0.9	24
CCCC(C)NC(=O)c1ccc(C2SCC(=O)N2Cc2ccco2)cc1 (configuration not stated)	0.9	-4	13	18	0.8	9
C=CCn1c(SCc2cccc3ccccc23)nnc1-c1cccnc1	1.7	6	-66	89*	0.1	0
O=C(O)C1CSC(c2ccncc2)N1 (configuration not stated)	0.3	-13	73*	59*	0.4	-6
